# ± gives the standard deviation of the averaged measurements.
# System: HCC1569
# Assay: cell number relative to DMSO (% of DMSO); higher = more cells (less growth inhibition / toxicity)
# Details: concentration: 10 µM; 24 h
# Procedure, shortened: (§1)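 H1.0 nuclear intensity or cell number is expressed as percent of the plate control, with the median of replicates taken. HCC1569 and TDF cells were treated with compounds at 10 µM for 24 h at 37 °C, in triplicate, then fixed and immunostained for H1.0 with DAPI as a nuclear stain. HCC1569 values were smoothed to correct for positional effects.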
# 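Also: TDF denotes transformed human dermal fibroblasts of mesenchymal origin.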
row,Compound,cell number
1,COc1ccccc1OCC(O)CN1CCN(CC(=O)Nc2c(C)cccc2C)CC1.Cl.Cl (stereo not drawn) [Ranolazine.2HCl],104
2,Cl.NCCCCC(=O)O [5-Aminovaleric acid hydrochloride],102
3,COc1cc2c(CCNC(C)=O)c[nH]c2cc1O [6-Hydroxymelatonin],100
4,Cn1cnc2cc3c(Nc4cccc(Br)c4)ncnc3cc21,92.4
5,CCC1(C)CC(=O)NC1=O (stereo not drawn) [Ethosuximide],102
6,COc1cc(NC(C)CCCN)c2ncccc2c1 (stereo not drawn) [Primaquine],102
7,"CCC12CCCN3CCc4c(n(c5ccccc45)C(=O)C1)C32 (single isomer, unassigned; (-)) [(-)-Eburnamonine]",83.7
8,Br.Br.N=C(N)SCCN [2-(2-Aminoethyl)isothiourea dihydrobromide],99.2

# System: TDF
# Assay: as above
# Details: concentration: 10 µM; 24 h
# Procedure, shortened: as §1
row,Compound,cell number
1,CCCCCCCCCCCCCCCC(=O)O [Hexadecanoic acid],92.6
2,COc1c(O)cc(O)c2c(=O)cc(-c3ccccc3)oc12 [Wogonin],98.7
3,OC1C=C2CCN3Cc4cc5c(cc4C(C1O)C23)OCO5 (stereo not drawn) [Lycorine],53.3
4,CC1CN(c2c(F)c(N)c3c(=O)c(C(=O)O)cn(C4CC4)c3c2F)CC(C)N1 (stereo not drawn) [Sparfloxacin],103
5,CN(C)CCOC(c1ccccc1)c1ccccc1.Cl [Diphenhydramine.HCl],103
6,CC12CCC3c4ccc(O)cc4CC(CCCCCCCCCS(=O)CCCC(F)(F)C(F)(F)F)C3C1CCC2O (stereo not drawn) [Fulvestrant],94.3
7,CCC=CCC=CCC=CCCCCCCCCCC(=O)O [Eicosatrienoic acid],96.7 ± 14
8,CCC1(O)CC2CN(CCc3c([nH]c4ccccc34)C(C(=O)OC)(c3cc4c(cc3OC)N(C)C3C(O)(C(=O)OC)C(OC(C)=O)C5(CC)C=CCN6CCC43C65)C2)C1.O=S(=O)(O)O (stereo not drawn) [Vinblastine sulfate],11.2
9,CNc1nc(-c2ccc3c(N)n[nH]c3c2)cc(N2C[C@@H](C(=O)NC3CCCCC3)CC[C@H]2C)n1,77.9
10,"CC1(C)C(=O)N(CCN2CCC(C(=O)c3ccc(F)cc3)CC2)c2ccccc21.Cl [LY-310,762 hydrochloride]",94.5
11,"CC(C)=CCC(OC(=O)C=C(C)C)C1=CC(=O)c2c(O)ccc(O)c2C1=O (stereo not drawn) [Shikonin beta,beta-dimethylacrylate]",83.5
12,CN1Cc2c(N)cccc2C(c2ccccc2)C1.O=C(O)C=CC(=O)O (stereo not drawn) [Nomifensine maleate],104
13,"Brc1c(Br)c(Br)c2[nH]cnc2c1Br [4,5,6,7-tetrabromo-1H-benzimidazole]",71.5
14,C[N+]1(C)C2CC(OC(=O)C(O)(c3cccs3)c3cccs3)CC1C1OC12.[Br-] (stereo not drawn) [Tiotropium Bromide],97.1
15,CCOC(=O)C1=C(COCCN)NC(C)=C(C(=O)OC)C1c1ccccc1Cl (stereo not drawn) [Amlodipine],106
16,CCCCCCCCCCCCCC=CC(O)C(CO)NC(=O)CCCCCCC (stereo not drawn) [C8 Ceramide],99.5
17,CCN(CC)CCCCNc1ncc2cc(-c3c(Cl)cccc3Cl)c(NC(=O)NC(C)(C)C)nc2n1,84.5
18,COc1ccccc1NC(=O)Nc1nc(-c2cccnc2)nc2ccccc12,102
19,NC(C(=O)O)C(O)C(=O)O (racemic) [DL-threo-beta-hydroxyaspartic acid],110
20,N#CC(=Cc1c[nH]c2ccccc12)C(=O)c1ccc(O)c(O)c1 [Tyrphostin AG 808],100

row,Compound,cell number
1,O=C(C=Cc1ccc(O)c(O)c1)c1ccc(O)cc1O [Butein],89.2
2,COc1ccccc1CNCCCCCCNCCCCCCCCNCCCCCCNCc1ccccc1OC.Cl.Cl.Cl.Cl [Methoctramine tetrahydrochloride],87.6
3,C[N+](C)(CCCCCC[N+](C)(C)CCCN1C(=O)c2cccc3cccc(c23)C1=O)CCCN1C(=O)c2cccc3cccc(c23)C1=O.[Br-].[Br-],101
4,CC(C)NCC(O)c1ccc(O)c(O)c1 (racemic) [DL-Isoproterenol],108
5,Cc1ccc(C(=CCN2CCCC2)c2ccccn2)cc1.Cl [Triprolidine hydrochloride],105
6,O=P(O)(O)C(O)(Cn1ccnc1)P(=O)(O)O [Zoledronic acid],89
7,c1coc(CNc2ncnc3nc[nH]c23)c1 [Kinetin],112
8,CC1=C(C(=O)Nc2cc3cn[nH]c3cc2F)C(c2ccc(C(F)(F)F)cc2)CC(=O)N1 (stereo not drawn),98.5
9,"O=C(O)COc1ccc(C(=O)c2cccs2)c(Cl)c1Cl [[2,3-dichloro-4-(2-thienylcarbonyl)phenoxy]acetic acid]",99.8
10,CCCCNc1ncc(C(=O)NCc2ccc(-n3ccnc3)cc2)c(NC2CCC(O)CC2)n1 (stereo not drawn),63.4
11,O=C([O-])CCC(NC(=O)c1ccccc1C(=O)[O-])C(=O)[O-].[Na+].[Na+].[Na+] [Phthalamoyl-L-glutamic acid trisodium],103
12,CCCCCCCCCCCCCCCCC(=O)O [Heptadecanoic acid],94.9
13,COc1ccccc1OCC(O)CN1CCN(CC(=O)Nc2c(C)cccc2C)CC1.Cl.Cl (stereo not drawn) [Ranolazine.2HCl],93.2
14,Cl.NCCCCC(=O)O [5-Aminovaleric acid hydrochloride],107
15,COc1cc2c(CCNC(C)=O)c[nH]c2cc1O [6-Hydroxymelatonin],110
16,Cn1cnc2cc3c(Nc4cccc(Br)c4)ncnc3cc21,114
17,CCC1(C)CC(=O)NC1=O (stereo not drawn) [Ethosuximide],98.8
18,COc1cc(NC(C)CCCN)c2ncccc2c1 (stereo not drawn) [Primaquine],104
19,"CCC12CCCN3CCc4c(n(c5ccccc45)C(=O)C1)C32 (single isomer, unassigned; (-)) [(-)-Eburnamonine]",58.5
20,Br.Br.N=C(N)SCCN [2-(2-Aminoethyl)isothiourea dihydrobromide],85.8
